VDR inh – blocks the human vitamin D receptor. VDR-SRC2-3 peptide fluorescence polarization, 2 h. Potency, µM, without a hit: max response, negative = inhibition, most hits filed as inhibitors. 400,000 tested, 0.93% active
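The screen uses fluorescence polarization to detect compounds that interfere with recruitment of the SRC2-3 coactivator peptide to VDR; plates are read after 2 h at room temperature.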
TrxR1 substrate – rat thioredoxin reductase 1 substrate activity; O89049; purified TrxR1 substrate turnover, NADPH consumption readout; Potency, µM (top dose mostly 114 µM), inactives show top-dose activity change, negative = substrate turnover; 390,000 tested, 0.01% active; note: nearly all actives have a fitted effect of over 50% in size
Target sequence (O89049 whole entry, looked up): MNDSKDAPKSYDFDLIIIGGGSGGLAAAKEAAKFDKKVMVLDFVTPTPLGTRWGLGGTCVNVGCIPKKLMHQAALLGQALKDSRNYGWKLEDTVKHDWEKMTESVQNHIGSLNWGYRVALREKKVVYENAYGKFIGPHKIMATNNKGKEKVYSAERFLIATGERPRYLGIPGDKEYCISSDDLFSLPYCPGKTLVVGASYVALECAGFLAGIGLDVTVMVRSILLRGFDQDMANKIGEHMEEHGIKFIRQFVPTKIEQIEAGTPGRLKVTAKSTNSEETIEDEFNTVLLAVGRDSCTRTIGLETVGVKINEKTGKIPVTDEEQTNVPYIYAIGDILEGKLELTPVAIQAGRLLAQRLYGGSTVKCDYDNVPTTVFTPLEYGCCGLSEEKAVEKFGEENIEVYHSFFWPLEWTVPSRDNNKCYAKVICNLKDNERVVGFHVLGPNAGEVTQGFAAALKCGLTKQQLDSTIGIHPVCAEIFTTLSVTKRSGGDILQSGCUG
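Rat TrxR1, dispensed at 90 nM, was prereduced with 400 uM NADPH (final) for 5 min at ~22 deg C, then incubated with compound 15 min before 400 uM selenite. A first-read NADPH fluorescence drop versus no-compound background flagged substrates.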
Sfp PPTase inh – inhibitors of Bacillus subtilis Sfp phosphopantetheinyl transferase; Biochemical Sfp PPTase activity, qHTS; Potency, µM, for inactives: largest response in the series, negative = inhibition, hits mostly inhibitors; 310,000 tested, 3.5% active; AID 1490;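 note: the enzyme is Sfp with the accession as filed and its product quenches rhodamine fluorescence; 0% = enzyme reaction without inhibitor and -100% = no enzyme wells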
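With Hepes-Na pH 7.6 buffer containing 10 mM MgCl2, Sfp (15 nM) modified BHQ-2-YbbR (12.5 uM) using rhodamine-CoA (5 uM). Two reads 30 minutes apart at 525/598 nm yielded each well's rate.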
IDH1 R132H inh – human IDH1 R132H inhibition | O75874 | IDH1-R132H enzyme, NADPH consumption, diaphorase/resazurin fluorescence | Potency, µM (highest dose often 76.6 µM), for inactives: at the highest dose activity change, negative = inhibition, hits mostly inhibitors | 390,000 tested, 0.093% active | AID 602179; note: nearly all actives have a fitted effect of over 65% in size
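IDH1-R132H (0.5 ug/mL) preincubated 30 min with compound, then NADPH (0.016 mM) and alpha-KG (2 mM) added; 80 min at RT, pH 7.5. Remaining NADPH coupled via diaphorase/resazurin to fluorescence (540/590 nm); concentration-response curves normalized to no-enzyme control.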
PLK1 PBD inh – inhibitors of human PLK1 polo-box domain binding | Plk1 PBD binding of FITC phosphopeptide, fluorescence polarization | P53350 | 360,000 tested, 2.8% active | AID 720504 | Potency, µM, inactives show max response, negative = inhibition, actives largely listed as inhibitors; note: series mostly up to about 57 µM; nearly all actives have a fitted effect of over 65% in size
rTrxR1 inhibitor – rat TrxR1 inhibition. O89049. recombinant rTrxR1, NADPH fluorescence consumption, selenite substrate. Potency, µM (titrated, usually from 114 µM), without a hit: at the highest dose activity change, negative = inhibition, actives largely listed as inhibitors. 390,000 tested, 1% active. AID 588453; note: nearly all actives have a fitted effect of over 65% in size
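Rat TrxR1 (90 nM in the dispensed reagent) was pre-reduced with 400 uM NADPH for 5 min at room temperature, then incubated with compound for 15 min. After 400 uM selenite was added, NADPH fluorescence (Ex 340/Em 450 nm) was followed for 8 min.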
Active calls of the source: *; [ ] = another dose, or the depositor's remark. The list is not random: actives were taken first. Their share in the collection is about 5.2%. Calls come from the whole dose curve; as a rule, active = well fitted curve in the direction sought with a large enough effect; inconclusive = small, poorly fitted or top-dose-only effect, or another doubt; inactive = no such curve, though single readings can be large; an effect the other way counts as inactive or inconclusive. Unless noted, % is set by controls: 0 for no effect and ±100 for the full control effect; potency is the fitted concentration of half-maximal effect.

Screening COCCn1c(=NC(=O)CCS(=O)(=O)c2ccccc2)sc2cc(C)ccc21 returned VDR inh inconclusive, TrxR1 substrate -1%, Sfp PPTase inh 9%, IDH1 R132H inh 3%, PLK1 PBD inh -20% and rTrxR1 inhibitor 40µM*.
COC(=O)C(Nc1ccccc1Cl)(c1cc(C)c(O)c(C)c1)C(F)(F)F (configuration not stated) was read as VDR inh 6%, TrxR1 substrate -5%, Sfp PPTase inh 20%, IDH1 R132H inh inconclusive, PLK1 PBD inh 0% and rTrxR1 inhibitor 12%.
CN(CCCC1CCCC1)C(=O)CC1C(=O)NCCN1Cc1cccc(F)c1F (configuration not stated) was read as VDR inh -3%, TrxR1 substrate 9%, Sfp PPTase inh -5%, IDH1 R132H inh 12%, PLK1 PBD inh -10% and rTrxR1 inhibitor 40µM*.
For Cc1cc(C(=O)N/N=C/c2ccco2)c2ccccc2n1 the results were VDR inh 1%, TrxR1 substrate -13%, Sfp PPTase inh -1%, IDH1 R132H inh -1%, PLK1 PBD inh -5% and rTrxR1 inhibitor -12%.
Screening C(#Cc1ccccc1)C[N+]1(CC#Cc2ccccc2)CCCCC1 returned VDR inh 15%, TrxR1 substrate -1%, Sfp PPTase inh 13%, IDH1 R132H inh -4%, PLK1 PBD inh 27µM* and rTrxR1 inhibitor 18%[57.1 µM].
Screening CN1C(=O)c2ccccc2Sc2ccc(NC(=O)NCc3cccc(Cl)c3)cc21 returned VDR inh 16%, TrxR1 substrate 7%, IDH1 R132H inh -4% and rTrxR1 inhibitor -6%.
`COc1ccccc1NC(=O)C1CCCN(S(=O)(=O)c2ccc(-n3cnnn3)cc2)C1` (configuration not stated) gave VDR inh 6%, TrxR1 substrate 4%, Sfp PPTase inh 9%, IDH1 R132H inh 18%, PLK1 PBD inh -16% and rTrxR1 inhibitor 22%.
O=C(CNC(=O)c1ccncc1)N/N=C/c1ccccn1 was read as VDR inh 4%, TrxR1 substrate 1%, Sfp PPTase inh 56µM*, IDH1 R132H inh -3%, PLK1 PBD inh -6% and rTrxR1 inhibitor 3%.
`CCNC(=O)CN(c1ccccc1OC)S(=O)(=O)c1cccs1` gave VDR inh 5%, TrxR1 substrate 5%[57.1 µM], Sfp PPTase inh 0%, IDH1 R132H inh 13%, PLK1 PBD inh -3% and rTrxR1 inhibitor -1%[57.1 µM].
Screening CCCn1c(SCC(=O)Nc2nnc(C)s2)nnc1-c1ccoc1C returned VDR inh inconclusive, TrxR1 substrate 1%, Sfp PPTase inh -6%, IDH1 R132H inh 7%, PLK1 PBD inh 27µM* and rTrxR1 inhibitor 9%.
For CCOC(=O)/C=C1\CN(Cc2ccc(OC)cc2)S(=O)(=O)c2ccc(C(F)(F)F)cc21 the results were TrxR1 substrate -6% and rTrxR1 inhibitor 25µM*.
`COc1cccc(C2C=C(c3cccs3)Nc3ncnn32)c1OC` (configuration not stated) gave VDR inh -9%, TrxR1 substrate -4%, Sfp PPTase inh 50µM*, IDH1 R132H inh 1%, PLK1 PBD inh -19% and rTrxR1 inhibitor inconclusive.
COCCCN1C(=O)/C(=C/c2ccc(CNS(=O)(=O)c3ccccc3)o2)C(C(=O)OC)=C1C was read as VDR inh -8%, TrxR1 substrate 5%[57.1 µM], Sfp PPTase inh 14µM*, IDH1 R132H inh 9%, PLK1 PBD inh -19% and rTrxR1 inhibitor -15%[57.1 µM].
`COC(=O)C1=C(C)N(c2ccc(F)c(Cl)c2)C(=O)C1` gave VDR inh -2%, TrxR1 substrate 7%, Sfp PPTase inh inconclusive, IDH1 R132H inh 3%, PLK1 PBD inh -9% and rTrxR1 inhibitor 14µM*.
For COc1c(O)c(=O)n2c3ccccc3c3ccnc1c32 the results were VDR inh 10%, TrxR1 substrate -1%, IDH1 R132H inh -7%, PLK1 PBD inh -11% and rTrxR1 inhibitor 4%.
`Cc1ccc2nc(CN3CCN(S(=O)(=O)c4ccccc4)CC3)oc2c1` gave VDR inh 10%, TrxR1 substrate -4%[57.1 µM], IDH1 R132H inh 0% and rTrxR1 inhibitor 2%[57.1 µM].
Screening COc1ccc(O)c(-c2cc(-c3ccc(F)cc3)n[nH]2)c1 returned VDR inh 19%, TrxR1 substrate 3%, Sfp PPTase inh -4%, IDH1 R132H inh 8%, PLK1 PBD inh -3% and rTrxR1 inhibitor 14%.
Screening Cc1ccc(N(C(=O)c2snc(C(N)=O)c2N)C(CC(C)C)C(=O)NC2CCCC2)cc1 (configuration not stated) returned VDR inh 10%, TrxR1 substrate -1%, Sfp PPTase inh 4%, IDH1 R132H inh -5%, PLK1 PBD inh -2% and rTrxR1 inhibitor 21%.
For CC(C)(C)c1ccc(C(=O)/C(C#N)=C/c2cccs2)cc1 the results were VDR inh -13%, TrxR1 substrate -6%, Sfp PPTase inh 11%, IDH1 R132H inh 0%, PLK1 PBD inh 7.5µM* and rTrxR1 inhibitor -14%.
CN(C)c1cccc(C(=O)N2CCC(c3ccncc3)CC2)c1 was read as VDR inh 12%, TrxR1 substrate 3%[57.1 µM], IDH1 R132H inh 15% and rTrxR1 inhibitor 12%[57.1 µM].
`O=C(CCl)Nc1cc(S(=O)(=O)N2CCCCCC2)ccc1Cl` gave VDR inh -21%, TrxR1 substrate -11%, Sfp PPTase inh 11%, IDH1 R132H inh 0%, PLK1 PBD inh -6% and rTrxR1 inhibitor 7.9µM*.
Screening Cc1ccc(Cl)cc1NC(=O)c1ccc2snnc2c1 returned VDR inh 11%, TrxR1 substrate 0%, IDH1 R132H inh -2% and rTrxR1 inhibitor 8%.
Screening O=C(NCc1ccccc1Cl)[C@H]1CCCN1C(=O)[C@H]1CCCN1C(=O)c1cccs1 returned PLK1 PBD inh -3%.
Cc1cccc(C)c1NC(=O)C1CCCN1S(=O)(=O)c1ccc(-c2ccc(=O)[nH]n2)s1 (configuration not stated) was read as VDR inh inconclusive, TrxR1 substrate -1%, Sfp PPTase inh inconclusive, IDH1 R132H inh 0%, PLK1 PBD inh 12µM* and rTrxR1 inhibitor -10%.
Screening COC(=O)N/N=C(\C)c1ccc(OC(F)F)cc1 returned VDR inh -23%, TrxR1 substrate 12%[57.1 µM], Sfp PPTase inh 7%, IDH1 R132H inh 16%, PLK1 PBD inh -8% and rTrxR1 inhibitor 22%[57.1 µM].
COc1cccc(OC)c1C(=O)NC(=S)Nc1cc(-c2nc3ccccc3[nH]2)ccc1Cl was read as VDR inh -17%, TrxR1 substrate 0%, Sfp PPTase inh -25%, IDH1 R132H inh 6%, PLK1 PBD inh 9.5µM* and rTrxR1 inhibitor 5%.

Assay outcomes deposited in PubChem BioAssay by National Center for Advancing Translational Sciences (NCATS).
